Shiga toxin inh – A qHTS for Small Molecule Inhibitors of Shiga Toxin; 290,000 tested, 9.2% active; inhibition, % at 38.7 µM; Vero cells, Shiga toxin protein synthesis inhibition reporter; AID 2315, 2010; in the data active means inhibition mostly above about 28%, no sharp cut-off; inactive means mostly below about 43%; further: 0% is about no effect
Pf growth 96h – Primary qHTS for delayed death inhibitors of the malarial parasite plastid, 96 hour incubation; P. falciparum luciferase reporter growth, 96 h; Potency, µM (titrated, usually from 28.7 µM), for the others: at the top dose activity change, negative = inhibition, most hits filed as inhibitors; 320,000 tested, 6.9% active; AID 504834, 2011; further: potency means the concentration at half of the fitted maximal effect; on the % scale 0 is the no-effect control and ±100 the full control effect
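Cell-based qHTS: luciferase-tagged P. falciparum in erythrocytes (2% hematocrit, 0.05% parasitemia final) incubated with compounds for 96 hours, 37 C, 5% CO2; luciferase detection reagent then added and luminescence measured.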
HCV inhibitor – qHTS Assay for Inhibitors of Hepatitis C Virus (HCV) | Potency, µM (top dose mostly 41.8 µM), for the others: at the top dose activity change, negative = inhibition, hits mostly inhibitors | AID 651820, 2012 | Huh7.5.1 HCVcc-Cre infection, luciferase reporter, 44 h | 340,000 tested, 3.4% active; further: potency means the concentration at half of the fitted maximal effect; on the % scale 0 is the no-effect control and ±100 the full control effect
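Reporter virus HCVcc-Cre (~0.5 moi) infects cells exposed to compound; seeding density 1,000 cells/well with 4 h settling beforehand. Luminescence, 15 sec read, taken 44 h post-infection following a 15 min RT substrate incubation.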
Cycloheximide cs – Cycloheximide Counterscreen for Small Molecule Inhibitors of Shiga Toxin; cell reporter, cycloheximide protein synthesis inhibition counterscreen; max response, %; 300,000 tested, 12% active; in the data active means max response mostly above about 13%, no sharp cut-off; inactive means mostly below about 14%; further: read at 38.3 µM for the half of the compounds with a filed dose; 0% is about no effect
HCMV antiviral – qHTS Assay for inhibitors of the human cytomegalovirus (HCMV); 410,000 tested, 4.5% active; HFF cells, HCMV-luciferase reporter, 72 h; active compounds read low; AID 1259415, 2018; activity change, negative = inhibition, % at 57.5 µM; in the data active means activity change below about -60%; inconclusive means no clear call, values can overlap the other calls; inactive means above about -39%; further: on the % scale 0 is the no-effect control and ±100 the full control effect
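Two compound doses tested in HFFs infected with HCMV-luciferase, MOI 1 PFU/cell, 72 h at 37C. Lysate luminescence read with OneGlo; data normalized against buffer-only and 10uM Salinomycin inhibitor controls.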
Pf growth 48h – Primary qHTS for delayed death inhibitors of the malarial parasite plastid, 48 hour incubation. Potency, µM (series often up to 28.7 µM), for inactives: top-dose activity change, negative = inhibition, usual class: inhibitors. P. falciparum luciferase growth in erythrocytes, 48 h. 310,000 tested, 5.9% active; further: potency means the concentration at half of the fitted maximal effect; on the % scale 0 is the no-effect control and ±100 the full control effect
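Luciferase-expressing P. falciparum in infected erythrocytes (2% hematocrit, 0.1% parasitemia final) in RPMI 1640/0.5% Albumax were exposed to compound for 48 hours at 37 C, 5% CO2; growth read as luminescence.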
Numbers without * were called inactive; ? = inconclusive; nt = no result shown; [ ] = dose if it differs, or a comment. Sampled rows, rich in hits. Any-hit rate of the full collection: about 21%. Unless noted, the call rests on the fitted dose curve; in most records, active means well fitted inhibition curve with a large enough effect; inconclusive means small, poorly fitted or top-dose-only effect, or another doubt; inactive means no such curve, though single readings can be large or run the other way.

SMILES	Shiga toxin inh	Pf growth 96h	HCV inhibitor	Cycloheximide cs	HCMV antiviral	Pf growth 48h
COc1ccccc1/C=C/C(=O)Oc1cccc2cccnc12	-8	-19%	5%	-1	?	-19%
CC(=O)c1cnc(Nc2cccc(Cl)c2Cl)s1	81*	32%	32%	37*	71	70%
CCCNC(=S)N1CCN(c2nc(-c3cccc(OC)c3)cs2)CC1	11	?	?	13*	-34	?
Cc1ccccc1Cn1cc(NC(=O)c2cc(-c3ccco3)on2)cn1	61*	-13%	?	19	-24	18%
Cc1ccccc1OCC(=O)OCc1cc(=O)n2ccsc2n1	nt	nt	nt	nt	5	nt
COc1ccccc1OCC(=O)N(Cc1ccc(N(C)C)cc1)CC1CCCO1 (stereo unspecified)	nt	nt	nt	nt	-2	nt
COc1ccc(CN2CCOCCOCCOCCOCCOCC2)cc1	-11	15%	16%	-2	11	12%
COc1ccc(OC)c(NC(=O)Cc2c(C(=O)O)[nH]c3ccc(Cl)cc23)c1	nt	nt	nt	nt	8	nt
COc1cccc(-c2nn(-c3ccccc3)cc2CN(C)Cc2ccon2)c1	-10	20%	-29%	-2	-1	-18%
Cc1cc(C)cc(N(C(=O)CNS(=O)(=O)c2ccccc2)C(C(=O)NCc2ccccc2)c2ccc(C)o2)c1 (stereo unspecified)	6	38%	23%	5	2	?
CC(=O)c1cccc(OCC(=O)N(C)CC(=O)NCc2ccco2)c1	nt	nt	-9%	nt	-8	nt
CC(=O)[O][Hg][c]1ccccc1	nt	3µM*	nt	nt	nt	1.5µM*
CSCC[C@H](NC(=O)[C@H](CC(C)C)N1CCC(NC(=O)[C@@H](NC(=O)[C@H](Cc2ccccc2)NC(=O)[C@H](CO)NC(=O)[C@H](CC(=O)O)NC(=O)[C@@H](N)CCCCN)C(C)C)C1=O)C(N)=O (stereo partly specified)	-4	nt	nt	-10	nt	nt
COc1ccc(/C=C(\NC(=O)c2ccccc2Cl)C(=O)NCCCC(=O)O)cc1	-8	-66%	15%	5	4	24%
CCCCOc1cccc(C(=O)N(Cc2cccs2)c2ccc(OC)cc2)c1	nt	nt	nt	nt	-60*	nt
Cc1cccc(C(=O)Nc2ccc(N3CCN(C(=O)c4ccco4)CC3)cc2)c1	11	30%	-27%	1	-25	?
CNC(=S)Nc1ccc(Nc2ccccc2)cc1	26	83%	-8%	20*	66	44%
Cc1ccccc1NC(=O)CSc1ccc(-c2cccnc2)nn1	-9	10µM*	14%	-2	0	-29%
Cc1c(NC(=O)C(C)OC(=O)CC2Sc3ccccc3NC2=O)c(=O)n(-c2ccccc2)n1C (stereo unspecified)	25	?	5%	13*	70	16%
O=C(CSc1ncn[nH]1)N1N=C2/C(=C/c3ccccc3)CCCC2C1c1ccccc1 (stereo unspecified)	-26	7.4µM*	-25%	0	-90*	?
O=C(Nc1ccc(N=Nc2ccccc2)cc1)c1ccccc1Cl	73*	81%	?	27*	?	188%
O=C(O)c1cc(N(Cc2ccccc2O)Cc2ccccc2O)ccc1O	-2	nt	nt	12	nt	nt
COCC(=O)N1CCCc2ccccc21	9	29%	1%	14	71	17%
O=[N+]([O-])c1cccnc1N1CCC(c2cc(-c3cccc(C(F)(F)F)c3)n[nH]2)CC1	25	-90%	?	-2	-30	nt
Brc1ccccc1-c1nc(-c2ccccc2)no1	79*	280%	14%	55*	nt	296%
SMILES	Shiga toxin inh	Pf growth 96h	HCV inhibitor	Cycloheximide cs	HCMV antiviral	Pf growth 48h
CCCOP(=O)(c1ccc(N(C)C)cc1)C(O)c1c(Cl)cccc1Cl (stereo unspecified)	3	8.3µM*	7%	-2	-38	?
CCC(C)N(CC(=O)Nc1cccc(C)c1C)C(=O)CCl (stereo unspecified)	-2	3.7µM*	1.3µM*	4	nt	?
COc1ccc(CC(=O)Nc2cccc3ccccc23)cc1OC	-15	2%	?	-2	-85*	-10%
Cc1cc(N2CCCC2)ccc1NC(=O)COc1ccccc1	nt	?	?	nt	-23	15µM*
COc1cccc(NC(=O)Nc2nnc(N3C(C)CCCC3C)s2)c1 (stereo unspecified)	23	?	2%	11	-37	13µM*
COc1ccc(C(CC(=O)NCc2ccccc2)N2Cc3ccccc3C2=O)cc1 (stereo unspecified)	nt	nt	nt	nt	-26	nt
COc1ccccc1CC(=O)N1CCN(S(=O)(=O)c2ccccc2F)CC1	nt	nt	14%	nt	44	nt
Cc1ccc(-c2nc(NCC3CCCO3)sc2C)cc1 (stereo unspecified)	69*	?	-3%	32*	43	?
CC(=O)Nc1ccc(NC(=O)c2oc3cc(C)c(C)cc3c2C)cc1	-3	7%	?	-2	?	-13%
CNC(=S)NNc1nc(C)cc(C)n1	-8	79%	16%	-5	0	-14%[5.75 µM]
COc1ccccc1OCCn1nnc2ccccc21	104*	5%	17%	34*	51	37%
CC(=O)c1cccc(Nc2ccc(Br)cc2)c1	nt	nt	nt	nt	-2	nt
COc1ccc(CC(=O)NC(C)CCc2ccccc2)cc1OC (stereo unspecified)	24	6%	?	-2	-13	-12%
Oc1ccc(C[C@H]2CNC(=S)N2CC2CCCN2C[C@H](Cc2ccccc2)N2C[C@H](Cc3ccc(O)cc3)N(CCc3ccccc3)C2=S)cc1 (stereo partly specified)	nt	nt	2.2µM*	nt	?	nt
CCc1ccc(S(=O)(=O)c2c(C(=O)c3ccccc3)cnc3ccc(CC)cc23)cc1	nt	nt	nt	nt	-77*	nt
Nc1nn(-c2ccccc2)c(N)c1N=Nc1ccccc1	102*	268%	?	51*	171	229%
COc1ccccc1CNCC(O)Cn1c2ccccc2c2ccccc21 (stereo unspecified)	-27	2.1µM*	11µM*	-11	-99*	1.5µM*
C[C@H](CO)N1C[C@H](C)[C@@H](CN(C)Cc2ccc3c(c2)OCCN3C)OCc2cnnn2CCCC1=O	nt	nt	nt	nt	-17	nt
CC(C)OC(=O)c1c(N)n(CC2CCCO2)c2nc3ccccc3nc12 (stereo unspecified)	-2	49%	-17%	0	-23	?
NS(=O)(=O)c1ccc(NC(=O)CSc2nc(Nc3ccccc3)nc(N3CCOCC3)n2)cc1	-5	34%	-5%	1	-34	?
COc1ccc(C(O)c2ncc(C(F)(F)F)cc2Cl)cc1 (stereo unspecified)	-4	6%	2%	6	2	-5%
O=C(Cc1ccccc1)Nc1ccc(C(=O)O)cc1	16	?	0%	6	-9	9%
CC(C(=O)N1CCOCC1)(c1ccccc1)c1ccccc1	12	-9%	?	-1	-21	?
